Activity calls are given as the source filed them. A call without a number means that no potency is given here. The call rests on the fitted dose curve.
What follows are compounds tested against Acetylcholinesterase (Homo sapiens) (UniProt P22303) (assay: Acetylcholinesterase (AChE) small molecule antagonists: enzyme-based qHTS assay with human liver microsomes (AID 1347399; further: nearly all actives have a fitted effect of over 60% in size)). Settings: Potency: qHTS inhibition; outcome: qHTS inhibition; series mostly up to 115 µM.
Sequence of Acetylcholinesterase (Homo sapiens) (P22303 whole entry, looked up): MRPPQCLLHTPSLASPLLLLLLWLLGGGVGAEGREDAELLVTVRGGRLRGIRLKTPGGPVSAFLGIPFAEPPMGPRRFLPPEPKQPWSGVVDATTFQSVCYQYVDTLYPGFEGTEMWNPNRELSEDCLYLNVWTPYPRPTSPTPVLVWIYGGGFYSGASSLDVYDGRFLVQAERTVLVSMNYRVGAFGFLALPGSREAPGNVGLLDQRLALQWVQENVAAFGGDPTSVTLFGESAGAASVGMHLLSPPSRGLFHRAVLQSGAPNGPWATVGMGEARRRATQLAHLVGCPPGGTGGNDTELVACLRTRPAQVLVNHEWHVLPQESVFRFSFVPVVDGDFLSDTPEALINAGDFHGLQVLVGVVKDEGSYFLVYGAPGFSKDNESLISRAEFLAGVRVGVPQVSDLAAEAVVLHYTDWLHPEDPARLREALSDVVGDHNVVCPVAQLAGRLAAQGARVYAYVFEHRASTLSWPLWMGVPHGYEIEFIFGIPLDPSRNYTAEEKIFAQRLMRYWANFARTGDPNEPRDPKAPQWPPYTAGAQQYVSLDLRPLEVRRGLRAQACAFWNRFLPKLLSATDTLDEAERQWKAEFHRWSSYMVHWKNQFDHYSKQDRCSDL
From the text: National Center for Advancing Translational Sciences [NCATS]
Division of Preclinical Innovation [DPI]
U.S. Environmental Protection Agency [EPA]
National Institutes of Environmental Health Sciences [NIEHS]
National Toxicology Program [NTP]
U.S. Food and Drug Administration [FDA]
Acetylcholinesterase (AChE) is the primary cholinesterase in the body that hydrolyzes a key neurotransmitter, acetylcholine. Inhibition of AChE activity can lead to neurotoxicity. The known inhibitors include organophosphorous pesticides (OP), chemical warfare agents, drugs, and various phytochemicals. Some compounds like OP compounds may need metabolic activation to be active AChE inhibitors. The cytochrome P450 (CYP) superfamily in the human microsomes is responsible for the metabolism of various endogenous and exogenous compounds.
An enzyme-based assay with the recombinant human AChE, human liver microsomes and Amplite Colormetric acetylcholinesterase assay kit (AAT Bioquest, Sunnyvale, CA) was used to evaluate compounds in the Tox21 10K library that need metabolic activation for AChE inhibition. The assay uses 5, 5-dithiobis-(2-nitrobenzoic acid) (DTNB) to quantify the thiocholine produced from the hydrolysis of acetylthiocholine by AChE.
Tox21 Assay Protocol Summary:
For the enzyme-based AChE assay with microsomes addition, a mixture of human AChE (50 mU/mL) and human liver microsomes (0.25 mg/mL, final concentration) in 3 uL/well was dispensed into black, clear-bottom 1536-well plates using a Multidrop Combi dispenser (Thermo Scientific, MA). Then, 23 nL of compound or DMSO (vehicle control) was transferred into the assay plates by a Pintool Station (Wako Automation, CA). Following compound addition, 1 uL of NADPH (0.25 mg/mL, final concentration) was transferred to the assay plate by a Flying Reagent Dispenser (Beckman Coulter, CA). The plates were incubated for 30 min at 37 C and 5% CO2, followed by the addition of 4 uL of colorimetric detection cocktail solution (DTNB, acetylthiocholine) into each well using a Flying Reagent Dispenser (Beckman Coulter, CA) and then 10 min incubation at room temperature.
For Cc1cc(=O)oc2cc(O[C@@H]3SC[C@@H](O)[C@H](O)[C@H]3O)ccc12, the Potency was “inactive”. For CCCCCCCC/C=C/CCCOC(C)=O, the Potency was “inactive”. For Cc1ccc(N)cc1O, the Potency was “inactive”. With CC(C)CCCCOC(=O)c1ccccc1C(=O)OCCCCC(C)C the Potency was “inactive”. In the case of CC1=CCC(=C(C)C)CC1, the Potency is reported as “inactive”. With CCCN(CCC)CCc1cccc2c1CC(=O)N2 the Potency was “inactive”. For CCCCCCCCC1CCC(=O)O1 (stereo not given), the Potency was “inactive”. For CC(=O)CCC1=C(C)CCCC1(C)C, the Potency was “inactive”. COc1cc2nc(N3CCN(C(=O)C4CCCO4)CC3)nc(N)c2cc1OC (stereo not given) was tested, and the Potency was “inactive”. In the case of O=C1c2ccccc2C(=O)C1(O)O, the Potency is reported as “inactive”. COC(=O)[C@@H]1[C@H]2C[C@H]3c4[nH]c5ccccc5c4CCN3C[C@@H]2CC[C@@H]1O was tested, and the Potency was “inactive”. In the case of CC(C)COCC(CN(Cc1ccccc1)c1ccccc1)N1CCCC1 (stereo not given), the Potency is reported as “inactive”. For O=C(C1CCCCC1)N1CC(=O)N2CCCc3ccccc3C2C1 (stereo not given), the Potency was “inactive”. For ClC(Cl)(Br)Br, the Potency was “inactive”. With CN(Cc1cc(Br)cc(Br)c1N)C1CCCCC1 the Potency was “inactive”. In the case of Cc1cccc(N(C)C)c1, the Potency is reported as “inactive”. With CCCCCCCCN(C)CCCCCCCC the Potency was “inactive”. With C/C=C/C(=O)Oc1c(CCCCCC(C)C)cc([N+](=O)[O-])cc1[N+](=O)[O-] the Potency was “inactive”. For COCC(=O)O[C@]1(CCN(C)CCCc2nc3ccccc3[nH]2)CCc2cc(F)ccc2[C@@H]1C(C)C, the Potency was “inactive”. In the case of CCCCCCOC(=O)CC, the Potency is reported as “inactive”. With Cc1c(-c2ccccc2)oc2c(C(=O)OCCN3CCCCC3)cccc2c1=O the Potency was “inactive”. With O=C(O)c1c(O)c(-c2ccccc2)nc2ccccc12 the Potency was “inactive”. For CC(=O)OCC(=O)[C@@]1(OC(C)=O)[C@@H](C)C[C@H]2[C@@H]3C[C@H](F)C4=CC(=O)C=C[C@]4(C)[C@@]3(F)[C@@H](O)C[C@@]21C, the Potency was “inactive”. In the case of COc1ccc(COC=O)cc1, the Potency is reported as “inactive”. For CC(Cc1ccccc1)(NC(=O)CN)c1ccccc1 (stereo not given), the Potency was “inactive”. CC(C)OC(=O)C(C)N(C(=O)c1ccccc1)c1ccc(F)c(Cl)c1 (stereo not given) was tested, and the Potency was “inactive”. In the case of O=C(Cl)c1cc(C(=O)Cl)cc(C(=O)Cl)c1, the Potency is reported as “inactive”. For O=C(c1ccco1)N1CCNCC1, the Potency was “inactive”. For Cc1ccc(CCn2c3c(c4cc(Cl)ccc42)CN(C)CC3)cn1, the Potency was “inactive”. With OC[C@H]1O[C@@H]2O[C@H]3[C@H](O)[C@@H](O)[C@@H](O[C@H]4[C@H](O)[C@@H](O)[C@@H](O[C@H]5[C@H](O)[C@@H](O)[C@@H](O[C@H]6[C@H](O)[C@@H](O)[C@@H](O[C@H]7[C@H](O)[C@@H](O)[C@@H](O[C@H]8[C@H](O)[C@@H](O)[C@@H](O[C@H]9[C@H](O)[C@@H](O)[C@@H](O[C@H]1[C@H](O)[C@H]2O)O[C@@H]9CO)O[C@@H]8CO)O[C@@H]7CO)O[C@@H]6CO)O[C@@H]5CO)O[C@@H]4CO)O[C@@H]3CO the Potency was “inactive”. With O=c1[nH][nH]c(=O)c2cc([N+](=O)[O-])ccc12 the Potency was “inactive”. O=C(O)c1cc(-c2ccc(F)cc2F)ccc1O was tested, and the Potency was “inactive”. For Nc1ccc(Oc2ccc(N)c(N)c2)cc1, the Potency was “inactive”. In the case of CCOC(=O)COC(=O)c1cc(Oc2ccc(C(F)(F)F)cc2Cl)ccc1[N+](=O)[O-], the Potency is reported as “inactive”. For CCCCCCCCCCCCCCCCOS(=O)(=O)O, the Potency was “inactive”. With CCCCC(CC)COP(=O)(O)O (stereo not given) the Potency was “inactive”. For CC(C)CCOC(=O)CC(C)C, the Potency was “inactive”. With CC(C)(C)c1ccc(OCC2CO2)cc1 (stereo not given) the Potency was “inactive”. With CCCc1ccc(OC)cc1 the Potency was “inactive”. With CCC(=O)/C=C/c1ccc(OC)cc1 the Potency was “inactive”.

Reference: PubChem BioAssay (Tox21)
